Data as given in the supplement of paper PMC11577813, “Eurasian spruce bark beetle detects lanierone using a highly expressed specialist odorant receptor, present in several functional sensillum types” (BMC Biology, 2024).
± gives the standard deviation of the averaged measurements.

System: lanierone-responsive B-neuron OSN class (ItypOR36)
Assay: net action potential response of lanierone B-neuron (blank-subtracted) (spikes/s (Hz)); higher = stronger excitation
Conditions: 10 µg on filter paper, neuron: B neuron (small spike amplitude)
Description: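 Single sensillum recordings from antennal olfactory sensilla of live adult Ips typographus. Each compound was 10 µg in paraffin oil, delivered as a 0.5 s puff. Net response = spikes in the first 0.5 s of response minus the 0.5 s pre-stimulus count, doubled to give Hz, with blank response subtracted. Values are for the small-spike lanierone-responsive B-neuron (putatively expressing ItypOR36), recorded in sensilla co-housing the A-neuron class; N = 1-4, averaged.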

[1] = co-localized A-neuron class: (4S)-cis-verbenol
[2] = co-localized A-neuron class: (5S,7S)-trans-conophthorin
[3] = co-localized A-neuron class: (+)-isopinocamphone
[4] = co-localized A-neuron class: (+)-trans-4-thujanol
[5] = co-localized A-neuron class: ipsdienol
[6] = co-localized A-neuron class: myrcene
[7] = co-localized A-neuron class: p-cymene

Row | Structure (SMILES) | net action potential response [1] | net action potential response [2] | net action potential response [3] | net action potential response [4] | net action potential response [5] | net action potential response [6] | net action potential response [7]
1 | C=CCc1ccc(OC)cc1 [Estragole] | 1.33 ± 7.6 | 0 ± 7.8 | 0 ± 2 | 0 ± 4.3 | 4 ± 5.3 | -8 | -2.67 ± 1.1
2 | O=Cc1ccccc1 [Benzaldehyde] | 0 ± 3.5 | 0.667 ± 1.1 | -2.67 ± 3.1 | -2.5 ± 10 | 2 ± 7.2 | -6 | 0
3 | Cc1ccccc1 [Toluene] | 2 ± 4 | -1 ± 5 | -4 | 1 ± 1.1 | -2 ± 3.5 | 0 | 0
